Data from PubChem BioAssay AID1159580 (chemical genetic matrix, 2015).
Where “and” joins values, the source holds several entries; their conditions need not be identical. Equal entries are not always repeated. In all, about 5,500 compounds went through this assay and about 2,000 (36%) were called active. Not shown: some 18% with an inconclusive outcome. No stated cut-off is given here; in the data, active means normalized growth mostly below about 0.91 (no sharp cut-off); inconclusive means no clear call, values can overlap the other calls; inactive means mostly above about 0.92. Some of the results follow.

Test: chemical genetic growth profiling, strain panel (AID 1159580);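 further: tested at 20 µM; growth read once vehicle control cultures reached saturation at 30 °C; 1 = growth at the plate median or of vehicle wells; lower values mean less growth of the strain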
Settings: S. cerevisiae deletion strains, growth OD
[1] = locus YAL040C, strain CLN3, hits give low values
[2] = locus YCL061C, strain MRC1 (second series), hits give low values
[3] = locus YER002W, strain NOP16, hits give low values
[4] = locus YJR075W, strain HOC1, hits give low values
[5] = locus YMR263W, strain SAP30, hits give low values
[6] = locus YNL153C, strain GIM3, hits give low values
[7] = locus YNL175C, strain NOP13, hits give low values
[8] = locus YNL197C, strain WHI3, hits give low values
[9] = locus YNL224C, strain SQS1, hits give low values
[10] = locus YOR083W, strain WHI5 (second series), hits give low values
[11] = locus YPL241C, strain CIN2, hits give low values

Measured: normalized growth

N[C@@H](CC(=O)O)C(=O)O
inactive: locus YAL013W, strain DEP1, hits give low values 1.01 | [1] 1.09 | [2] 1.01 | [3] 1.01 | [4] 1.01 | [5] 1 | [6] 1.02 | [7] 1 | [8] 1 | [9] 0.996 | [10] 0.955 | [11] 1.01

O=c1[nH]cnc2[nH]ncc12
inactive: locus YAL021C, strain ccr4, hits give low values 1.01 | locus YAL026C, strain drs2, hits give low values 1 | locus YAL030W, strain snc1, hits give low values 0.985 | [1] 1.01 | locus YBL061C, strain skt5, hits give low values 1 | locus YBR009C, strain hhf1, hits give low values 1 | locus YBR021W, strain FUR4, hits give low values 1.01 | locus YBR023C, strain chs3, hits give low values 1 | locus YBR171W, strain sec66, hits give low values 1.01 | locus YBR229C, strain ROT2, hits give low values 1.01 | locus YBR231C, strain swc5, hits give low values 1.02 | locus YBR279W, strain paf1, hits give low values 1 | locus YCL011C, strain gbp2, hits give low values 1.01 | locus YCL016C, strain dcc1, hits give low values 1.01 | locus YCL029C, strain bik1, hits give low values 1.02 | [2] 0.996 | locus YCL069W, strain vba3, hits give low values 1.01 | locus YCR088W, strain abp1, hits give low values 0.993 | locus YDL005C, strain med2, hits give low values 0.998 | locus YDL035C, strain GPR1, hits give low values 0.997 | locus YDL040C, strain nat1, hits give low values 0.988 | locus YDL074C, strain BRE1, hits give low values 0.996 | locus YDL101C, strain DUN1, hits give low values 1.01 | locus YDL134C, strain PPH21, hits give low values 0.993 | locus YDL185W, strain tfp1, hits give low values 1.02 | locus YDL192W, strain arf1, hits give low values 1.01 | locus YDR001C, strain nth1, hits give low values 0.992 | locus YDR069C, strain doa4, hits give low values 1.04 | locus YDR101C, strain arx1, hits give low values 1 | locus YDR137W, strain rgp1, hits give low values 0.993 | locus YDR159W, strain sac3, hits give low values 1.02 | locus YDR162C, strain NBP2, hits give low values 1.01 | locus YDR195W, strain ref2 0.958 | locus YDR297W, strain sur2, hits give low values 1 | locus YDR318W, strain mcm21, hits give low values 1.01 | locus YDR334W, strain swr1, hits give low values 1.03 | locus YDR335W, strain msn5, hits give low values 1.01 | locus YDR388W, hits give low values 1.02 | locus YDR392W, strain spt3, hits give low values 0.966 | locus YDR502C, strain sam2, hits give low values 1.01 | locus YEL003W, strain gim4, hits give low values 1.01 | locus YEL037C, strain rad23, hits give low values 1.01 | locus YEL061C, strain CIN8 (second series), hits give low values 1.02 | locus YEL061C, strain CIN8, hits give low values 1 | [3] 1 | locus YER015W, strain faa2, hits give low values 1.01 | locus YER016W, strain bim1, hits give low values 0.97 | locus YER110C, hits give low values 1.03 | locus YER111C, strain swi4, hits give low values 1 | locus YER155C, strain BEM2 (second series), hits give low values 1.01 | locus YER155C, strain BEM2, hits give low values 1.01 | locus YER167W, strain BCK2, hits give low values 0.999 | locus YFR010W, strain ubp6, hits give low values 1.01 | locus YGL078C, strain dbp3, hits give low values 1.01 | locus YGL086W, strain mad1, hits give low values 1 | locus YGL167C, strain pmr1, hits give low values 1.01 | locus YGL173C, strain kem1, hits give low values 0.998 | locus YGL227W, strain vid30, hits give low values 1.01 | locus YGL240W, strain doc1, hits give low values 1.04 | locus YGL248W, strain PDE1, hits give low values 1.01 | locus YGL253W, strain hxk2, hits give low values 0.995 | locus YGR135W, strain pre9, hits give low values 1.01 | locus YGR252W, strain gcn5, hits give low values 0.989 | locus YHR013C, strain ard1, hits give low values 0.968 | locus YHR027C, strain rpn1, hits give low values 1 | locus YHR030C, strain SLT2, hits give low values 1.01 and 0.983 | locus YHR079C, strain IRE1 (second series), hits give low values 1.02 | locus YHR079C, strain IRE1, hits give low values 1.04 | locus YHR094C, strain hxt1, hits give low values 1.03 | locus YHR129C, strain ARP1, hits give low values 1 | locus YHR142W, strain chs7, hits give low values 0.998 | locus YHR200W, strain rpn10, hits give low values 1.03 | locus YIL066C, strain RNR3, hits give low values 1.01 | locus YIL073C, strain SPO22, hits give low values 1.04 | locus YIL125W, strain kgd1, hits give low values 1.02 | locus YIR030C, strain dcg1, hits give low values 1.01 | locus YJL092W, strain hpr5, hits give low values 1.01 | locus YJL095W, strain BCK1 (second series), hits give low values 1.01 | locus YJL095W, strain BCK1, hits give low values 1.02 and 1.03 | locus YJL115W, strain asf1, hits give low values 1.02 | locus YJL129C, strain trk1, hits give low values 1.01 | locus YJL134W, strain LCB3, hits give low values 0.999 | locus YJL154C, strain vps35, hits give low values 1.01 | locus YJL164C, strain tpk1, hits give low values 0.981 | locus YJL166W, strain qcr8, hits give low values 1.02 | locus YJL168C, strain set2, hits give low values 1.02 | locus YJL187C, strain SWE1 (second series), hits give low values 1.02 | locus YJL187C, strain SWE1, hits give low values 1.01 | locus YJR043C, strain POL32, hits give low values 0.988 | locus YJR066W, strain TOR1, hits give low values 0.974 | [4] 1.01 | locus YKL009W, strain mrt4, hits give low values 1.02 | locus YKL068W, hits give low values 1.01 | locus YKL085W, strain MDH1 (second series), hits give low values 1 | locus YKL085W, strain MDH1, hits give low values 1 | locus YKL160W, strain elf1, hits give low values 1 | locus YKR001C, strain vps1, hits give low values 1.01 | locus YKR026C, strain gcn3, hits give low values 1.06 | locus YKR091W, strain srl3, hits give low values 0.999 | locus YLL001W, strain dnm1, hits give low values 1.01 | locus YLL026W, hits give low values 1 | locus YLL041C, strain sdh2, hits give low values 0.987 | locus YLR027C, strain aat2, hits give low values 1.01 | locus YLR039C, strain RIC1, hits give low values 1 | locus YLR058C, strain SHM2, hits give low values 1.01 | locus YLR102C, strain apc9, hits give low values 1.02 | locus YLR113W, strain HOG1, hits give low values 1.02 | locus YLR221C, strain rsa3, hits give low values 1.01 | locus YLR258W, strain gsy2, hits give low values 1 | locus YLR262C, strain YPT6 (second series), hits give low values 1 | locus YLR262C, strain YPT6, hits give low values 1.04 | locus YLR268W, strain sec22, hits give low values 1.02 | locus YLR320W, strain mms22, hits give low values 0.992 | locus YLR330W, strain CHS5, hits give low values 1 | locus YLR342W, strain FKS1 (second series), hits give low values 0.982 | locus YLR342W, strain FKS1, hits give low values 1.02 | locus YLR357W, strain rsc2, hits give low values 0.998 | locus YLR370C, strain arc18, hits give low values 1.01 | locus YLR371W, strain rom2, hits give low values 1.01 | locus YLR384C, strain iki3, hits give low values 1 | locus YLR418C, strain cdc73, hits give low values 1.01 | locus YML016C, strain PPZ1, hits give low values 1.01 | locus YML032C, strain rad52, hits give low values 1.01 | locus YML120C, strain ndi1, hits give low values 1.02 | locus YML124C, strain tub3, hits give low values 1.02 | locus YMR058W, strain fet3, hits give low values 1.02 | locus YMR078C, strain ctf18, hits give low values 1.02 | locus YMR125W, strain sto1, hits give low values 0.998 | locus YMR129W, hits give low values 1.01 | locus YMR205C, strain PFK2, hits give low values 0.998 | locus YMR223W, strain ubp8, hits give low values 1.01 | locus YMR231W, strain pep5, hits give low values 1 | [5] 0.997 | locus YMR307W, strain GAS1, hits give low values 1.02 and 1.01 | locus YNL067W, strain RPL9B, hits give low values 1.02 | locus YNL071W, strain lat1, hits give low values 1.02 | [6] 1.03 | [7] 1.01 | locus YNL183C, strain NPR1, hits give low values 0.977 | [8] 1.01 | locus YNL209W, strain ssb2, hits give low values 0.998 | [9] 0.994 | locus YNL233W, strain BNI4, hits give low values 1.01 | locus YNL248C, strain rpa49, hits give low values 1.04 | locus YNL250W, strain rad50, hits give low values 1.01 | locus YNL271C, strain bni1, hits give low values 1.02 | locus YNL298W, strain CLA4, hits give low values 1.01 | locus YNL307C, strain MCK1, hits give low values 1.03 | locus YNL322C, strain KRE1 (second series), hits give low values 0.993 | locus YNL322C, strain KRE1, hits give low values 1.01 | locus YNR049C, strain mso1, hits give low values 1.02 | locus YNR052C, strain pop2, hits give low values 1.02 | locus YOL006C, strain TOP1, hits give low values 1.05 | locus YOL012C, strain htz1 0.934 | locus YOL147C, strain pex11, hits give low values 1.01 | locus YOR001W, strain rrp6, hits give low values 1.05 | locus YOR061W, strain CKA2, hits give low values 1.01 | locus YOR069W, strain VPS5, hits give low values 1 | locus YOR070C, strain gyp1, hits give low values 0.996 | locus YOR080W, strain dia2, hits give low values 1.02 | [10] 1.04 | locus YOR083W, strain WHI5, hits give low values 1.05 | locus YOR106W, strain vam3, hits give low values 1.03 | locus YOR136W, strain idh2, hits give low values 1.02 | locus YOR144C, strain elg1, hits give low values 1.01 | locus YOR184W, strain ser1, hits give low values 1.01 | locus YOR231W, strain MKK1, hits give low values 1.03 | locus YOR265W, strain rbl2, hits give low values 1.01 | locus YOR270C, strain vph1, hits give low values 1.08 | locus YOR290C, strain snf2, hits give low values 0.993 | locus YOR316C, strain cot1, hits give low values 1.01 | locus YPL051W, strain arl3, hits give low values 1.01 | locus YPL078C, strain atp4, hits give low values 1.03 | locus YPL106C, strain sse1, hits give low values 1.01 | locus YPL240C, strain hsp82, hits give low values 1 | [11] 1 | locus YPL256C, strain CLN2, hits give low values 1 | locus YPR119W, strain clb2, hits give low values 1.02 | locus YPR141C, strain kar3, hits give low values 1.03 | locus YPR163C, strain tif3, hits give low values 1.03 | locus YPR167C, strain met16, hits give low values 1.02 | strain wtn01, hits give low values 1
